In the supplement of paper PMC13172266:
Counter-ions that a name gives are not always drawn.

Tests used:
Test in all cases: cell proliferation relative to vehicle (% of vehicle); higher = less growth inhibition
Settings in all cases: 72 h
[1] = system: U2932 TK216-resistant clone 2
Summary of the method: (§1)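 Growth medium with 10% FBS at 37°C and 5% CO2 was used to culture U2932, an ABC-DLBCL line, in parental form and as two clones rendered resistant to an ETS-targeting agent by repeated exposure over almost a year. These cells received compounds from a 348-member targeted inhibitor library at 500 nM or 50 nM for 72 h, followed by 4 h of MTT, a 25% SDS stop and an absorbance read on a Cytation 3. The percentage of proliferating cells is reported relative to DMSO vehicle.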

[2] = system: U2932 TK216-resistant clone 3
Summary of the method: as §1

[3] = system: U2932 parental
Summary of the method: as §1

Structure (SMILES) | cell proliferation ([1]; 50 nM) | cell proliferation ([1]; 500 nM) | cell proliferation ([2]; 50 nM) | cell proliferation ([2]; 500 nM) | cell proliferation ([3]; 50 nM) | cell proliferation ([3]; 500 nM)
FC(F)(F)c1ccc(/C=C/c2nc(COc3ccc(CCCCn4ccnn4)cc3)co2)cc1 [Mubritinib (TAK 165)] | 90.7 | 61 | 80.9 | 63.5 | 85.6 | 57.4
CC(C=CC(=O)NO)=CC(C)C(=O)c1ccc(N(C)C)cc1 (configuration not stated) [Trichostatin A (TSA)] | 68.3 | 8.5 | 74.5 | 4.96 | 67.2 | 2.14
C[C@H](NC(=O)/C(C#N)=C/c1cccc(Br)n1)c1ccccc1 | 108 | 111 | 109 | 102 | 105 | 102
Nc1nc(F)nc2c1ncn2[C@@H]1O[C@H](CO)[C@@H](O)[C@@H]1O [Fludarabine] | 107 | 97.8 | 103 | 96.4 | 103 | 97.3
Nc1cccc2c1CN(C1CCC(=O)NC1=O)C2=O (configuration not stated) [Lenalidomide (CC-5013)] | 107 | 98 | 102 | 96 | 98 | 99.7
CO[C@H]1/C=C\C=C(/C)C(=O)NC2=CC(=O)C(NCCN(C)C)=C(C[C@@H](C)C[C@H](OC)[C@H](O)[C@@H](C)/C=C(\C)[C@@H]1OC(N)=O)C2=O [17-DMAG (Alvespimycin) HCl] | 46.7 | 3.06 | 42.3 | 17 | 67 | 3.09
O=c1c(O)c(-c2ccc(O)c(O)c2)oc2cc(O)cc(O)c12 [Quercetin] | 110 | 119 | 108 | 106 | 101 | 106
O=C(O)CCNc1cc(N2CCc3ccccc3CC2)nc(-c2ccccn2)n1 | 103 | 100 | 105 | 102 | 99.3 | 99.8
Cc1c(CN2CCN(C(=O)[C@H](C)O)CC2)sc2c(N3CCOCC3)nc(-c3cnc(N)nc3)nc12 | 79.4 | 32 | 82.1 | 40.6 | 85 | 33.4
CC(C)C[C@H](NC(=O)[C@H](CCc1ccccc1)NC(=O)CN1CCOCC1)C(=O)N[C@@H](Cc1ccccc1)C(=O)N[C@@H](CC(C)C)C(=O)[C@@]1(C)CO1 [Carfilzomib (PR-171)] | -2.48 | -4.13 | -2.24 | -4.17 | -1.34 | -1.99
C=CCn1c(=O)c2cnc(Nc3ccc(N4CCN(C)CC4)cc3)nc2n1-c1cccc(C(C)(C)O)n1 | 89.6 | 20.5 | 99.7 | 38.7 | 94.7 | 33.1
Nc1cccc2c1C(=O)N(C1CCC(=O)NC1=O)C2=O (configuration not stated) [Pomalidomide] | 95.8 | 94.7 | 91 | 84.7 | 93.2 | 84.3
CCCCOc1c(C(=O)c2c(F)cc(C)cc2F)c[nH]c2nncc1-2 | 78.8 | 59.3 | 92.2 | 58.9 | 89.3 | 77.1
Nc1ccc(C(=O)Nc2cccc(-c3nc(N4CCOCC4)c4oc5ncccc5c4n3)c2)cn1 | 98.7 | 104 | 102 | 104 | 102 | 103
Cn1cc(-c2ccc3c(c2)CCN3C(=O)Cc2cccc(C(F)(F)F)c2)c2c(N)ncnc21 | 105 | 102 | 108 | 121 | 101 | 105
CN1CCC(Nc2nc(Nc3ccc(Oc4ccccc4)cc3)c3c(=O)[nH]cc(Br)c3n2)CC1 | 100 | 83.1 | 99.4 | 83.4 | 89.6 | 85.5
COc1ccc(-c2ccc3ncc4c(c3c2)n(-c2ccc(N3CCNCC3)c(C(F)(F)F)c2)c(=O)n4C)cn1 | 15.8 | -0.777 | 30.9 | 0.399 | 19.7 | 1.95
COC(=O)c1ccc2c(c1)NC(=O)/C2=C(\Nc1ccc(N(C)C(=O)CN2CCN(C)CC2)cc1)c1ccccc1 [Nintedanib (BIBF 1120)] | 105 | 94.8 | 93.4 | 81.7 | 102 | 96.6
CNC(=O)c1cc(Oc2ccc(NC(=O)Nc3ccc(Cl)c(C(F)(F)F)c3)cc2)ccn1 [Sorafenib] | 114 | 107 | 105 | 122 | 101 | 112
Cc1nc(-c2ccc(OCC(C)C)c(C#N)c2)sc1C(=O)O [Febuxostat] | 101 | 110 | 106 | 104 | 102 | 103
Nc1ncn([C@@H]2O[C@H](CO)[C@@H](O)[C@H]2O)c(=O)n1 [Azacitidine] | 103 | 96.5 | 103 | 97.2 | 99.9 | 91.8
NC(=O)c1cccc2cn(-c3ccc([C@@H]4CCCNC4)cc3)nc12 [MK-4827(Niraparib) tosylate] | 103 | 91.7 | 109 | 103 | 92.5 | 97.1
CC1(C)CC[C@]2(NC(=O)C(C)(F)F)CC[C@]3(C)[C@H](C(=O)C=C4[C@@]5(C)C=C(C#N)C(=O)C(C)(C)[C@@H]5CC[C@]43C)[C@@H]2C1 [Omaveloxolone (RTA-408)] | 95.5 | 10 | 103 | 23.8 | 93.8 | 14.7
O=C(NOC[C@H](O)CO)c1ccc(F)c(F)c1Nc1ccc(I)cc1F | 101 | 101 | 96.6 | 96 | 92.3 | 91.5
CN(C)C(=N)NC(=N)N [Metformin HCl] | 110 | 102 | 113 | 108 | 99.9 | 98.9
COc1ccc(-c2nc(N3CCOCC3)c3sc(CN(C)c4ncc(C(=O)NO)cn4)cc3n2)cn1 | 0.345 | 2.02 | 3.18 | 9.31 | 0.767 | 3.78
CN[C@@H](C)C(=O)N[C@H](C(=O)N1CCC[C@H]1C(=O)Nc1snnc1-c1ccccc1)C1CCCCC1 | 102 | 111 | 97.2 | 107 | 95 | 103
